Results from PubChem BioAssay.
Active and inactive are the calls of the source.

Columns and labels:
[1] = tested on: PRMT1 (protein arginine N-methyltransferase 1); assay: small molecules binding arginine methyltransferase PRMT1 – biochemical, small-molecule microarray, 635 nm fluorescence, primary screen (AID 1088); conditions: higher = more signal;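 also: binding of Prmt1 protein to compounds spotted on small-molecule microarray slides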
[2] = growth effects on S. cerevisiae YJM789 – YJM789 clinical isolate, OD600, 24 h, basal, primary screen (AID 1089); conditions: higher = more signal, called active from +8 up or from −8 down;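 also: growth of clinical yeast isolate S. cerevisiae YJM 789 seeded 1000 cells per well; test concentration not given here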
[3] = S. pombe growth modifiers, basal conditions – strain 972, OD600, 24 h, no modulator, primary screen (AID 1090);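 also: basal condition with compound alone and no growth modifier present; test concentration not given here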; conditions: S. pombe 972 growth, higher = more signal, called active from +8 up or from −8 down
[4] = budding yeast growth modifiers under rapamycin – strain BY4716, OD600, 96 h, primary screen (AID 1091); also: test concentration not given here; conditions: S. cerevisiae BY4716 + rapamycin, higher = more signal, called active from +8 up or from −8 down
[5] = biological target: Torsin-1A-interacting protein 2 (Homo sapiens) (UniProt Q8NFQ8); assay: small molecules binding lysate-expressed LULL1 – cell lysate, human LULL1 lysate, 635/667 nm fluorescence, primary screen (AID 1092); conditions: small-molecule microarray, hLULL1 lysate binding, 635 nm fluorescence; higher = more signal;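 also: probe is lysate of COS7 cells overexpressing human LULL1; score merges per-feature 667 nm fluorescence with signal-to-noise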
[6] = optical density change of DRC41 E. coli – strain DRC41, OD650, 24 h, E. coli filamentation project, primary screen (AID 1093);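 also: MC1000 strain lacking acrAB efflux and sulA so SOS filamentation is blocked; test concentration not given here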; conditions: E. coli DRC41 growth, higher = more signal, called active from +8 up or from −8 down
[7] = probe aLefty2 binding to arrayed compounds – biochemical, biotinylated probe, 635/667 nm fluorescence, primary screen (AID 1094); conditions: small-molecule microarray, higher = more signal;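 also: score merges spot fluorescence near 667 nm with spot signal-to-noise ratio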
[8] = tested on: Noggin (protein binding on small-molecule microarray); assay: small molecules binding Noggin protein – biochemical, 635/667 nm fluorescence, primary screen (AID 1095); conditions: 635 nm fluorescence, higher = more signal;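 also: score merges 667 nm feature fluorescence with signal to noise over triplicate slides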
[9] = biological target: Neurogenic locus notch homolog protein 3 (Homo sapiens) (UniProt Q9UM47); assay: small molecules binding NOTCH3 protein – biochemical, 635/667 nm fluorescence, primary screen (AID 1096); conditions: small-molecule microarray, 635 nm fluorescence, higher = more signal
[10] = probe aEGFR binding to arrayed compounds – biochemical, biotinylated probe, 635/667 nm fluorescence, primary screen (AID 1097); conditions: small-molecule microarray, higher = more signal;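 also: probe is a biotinylated anti-EGFR antibody binding compounds printed on slides; score combines fluorescence near 667 nm and signal to noise of each spot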
[11] = tested on: Plasmodium falciparum Sir2 (PF13_0152, Sir2A); assay: Plasmodium falciparum Sir2A binding compounds – biochemical, small-molecule microarray, 635 nm fluorescence, primary screen (AID 1098); conditions: fluorescence 635 nm, higher = more signal;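 also: score merges spot fluorescence intensity with its signal-to-noise ratio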
[12] = probe aDKK1 binding to arrayed compounds – biochemical, biotinylated probe, 635/667 nm fluorescence, primary screen (AID 1099); conditions: small-molecule microarray, higher = more signal;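 also: score merges 667nm spot fluorescence with signal to noise across triplicate slides; reference of the scale not given here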
[13] = probe aCHRDL2 binding to arrayed compounds – biochemical, biotinylated probe, 635/667 nm fluorescence, primary screen (AID 1100); conditions: small-molecule microarray, higher = more signal
[14] = change in splice reporter luminescence, either direction, cell-based, HEK293, spliceosome inhibition project, primary screen (AID 1101); conditions: HEK293 splicing luciferase reporter, 24 h, higher = more signal, called active from +8 up or from −8 down;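 also: HEK293 cells carrying a splicing-competent luciferase reporter gene; test concentration not given here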
[15] = biological target: Fibroblast growth factor 10 (Homo sapiens) (UniProt O15520); assay: compounds binding fibroblast growth factor 10 – biochemical, small-molecule microarray, 635 nm fluorescence, primary screen (AID 1102); conditions: FGF10 binding, fluorescence 635 nm, higher = more signal
[16] = tested on: glycogen synthase kinase-3 (GSK3A per assay name; protocol says GSK3B); assay: compounds binding glycogen synthase kinase-3 – biochemical, small-molecule microarray, 635 nm fluorescence, GSK3A, primary screen (AID 1103); conditions: fluorescence 635 nm, higher = more signal; also: the record names both GSK3A and GSK3B
[17] = biological target: Epidermal growth factor receptor (Homo sapiens) (UniProt P00533); assay: compounds binding epidermal growth factor receptor – biochemical, small-molecule microarray, 635 nm fluorescence, primary screen (AID 1104); conditions: EGFR binding, higher = more signal;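 also: score merges 667 nm emission intensity with spot signal to noise over triplicate slides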
[18] = biological target: Follistatin-related protein 3 (Homo sapiens) (UniProt O95633); assay: compounds binding follistatin-related protein 3 – biochemical, small-molecule microarray, 635 nm fluorescence, primary screen (AID 1105); conditions: FSTL3 binding, higher = more signal;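 also: score merges emission near 667 nm and signal to noise per printed spot across three slides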
[19] = biological target: Dickkopf-related protein 1 (Homo sapiens) (UniProt O94907); assay: small molecules binding DKK1 protein – biochemical, small-molecule microarray, 635 nm fluorescence scan, primary screen (AID 1106); conditions: higher = more signal;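 also: score merges emission near 667 nm with signal to noise over three replicate slides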
[20] = tested on: Inhibin beta A chain (activin A); assay: small molecules binding activin A – biochemical, small-molecule microarray, 635 nm fluorescence scan, primary screen (AID 1107); conditions: INHBA, higher = more signal;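 also: mouse activin A protein probed at 4.33 µg/mL on printed slides; score merges bound-protein fluorescence near 667 nm with spot signal-to-noise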

Chain of Dickkopf-related protein 1 (Homo sapiens) (O94907 whole entry, looked up): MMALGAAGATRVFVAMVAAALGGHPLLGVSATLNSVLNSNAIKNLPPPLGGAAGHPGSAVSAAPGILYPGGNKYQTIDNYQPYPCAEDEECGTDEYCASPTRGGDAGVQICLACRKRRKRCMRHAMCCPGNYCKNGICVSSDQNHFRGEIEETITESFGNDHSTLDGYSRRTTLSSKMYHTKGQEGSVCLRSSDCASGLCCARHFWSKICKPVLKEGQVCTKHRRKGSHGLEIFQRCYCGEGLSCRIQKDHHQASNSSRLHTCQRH
Chain of Epidermal growth factor receptor (Homo sapiens) (P00533 whole entry, looked up): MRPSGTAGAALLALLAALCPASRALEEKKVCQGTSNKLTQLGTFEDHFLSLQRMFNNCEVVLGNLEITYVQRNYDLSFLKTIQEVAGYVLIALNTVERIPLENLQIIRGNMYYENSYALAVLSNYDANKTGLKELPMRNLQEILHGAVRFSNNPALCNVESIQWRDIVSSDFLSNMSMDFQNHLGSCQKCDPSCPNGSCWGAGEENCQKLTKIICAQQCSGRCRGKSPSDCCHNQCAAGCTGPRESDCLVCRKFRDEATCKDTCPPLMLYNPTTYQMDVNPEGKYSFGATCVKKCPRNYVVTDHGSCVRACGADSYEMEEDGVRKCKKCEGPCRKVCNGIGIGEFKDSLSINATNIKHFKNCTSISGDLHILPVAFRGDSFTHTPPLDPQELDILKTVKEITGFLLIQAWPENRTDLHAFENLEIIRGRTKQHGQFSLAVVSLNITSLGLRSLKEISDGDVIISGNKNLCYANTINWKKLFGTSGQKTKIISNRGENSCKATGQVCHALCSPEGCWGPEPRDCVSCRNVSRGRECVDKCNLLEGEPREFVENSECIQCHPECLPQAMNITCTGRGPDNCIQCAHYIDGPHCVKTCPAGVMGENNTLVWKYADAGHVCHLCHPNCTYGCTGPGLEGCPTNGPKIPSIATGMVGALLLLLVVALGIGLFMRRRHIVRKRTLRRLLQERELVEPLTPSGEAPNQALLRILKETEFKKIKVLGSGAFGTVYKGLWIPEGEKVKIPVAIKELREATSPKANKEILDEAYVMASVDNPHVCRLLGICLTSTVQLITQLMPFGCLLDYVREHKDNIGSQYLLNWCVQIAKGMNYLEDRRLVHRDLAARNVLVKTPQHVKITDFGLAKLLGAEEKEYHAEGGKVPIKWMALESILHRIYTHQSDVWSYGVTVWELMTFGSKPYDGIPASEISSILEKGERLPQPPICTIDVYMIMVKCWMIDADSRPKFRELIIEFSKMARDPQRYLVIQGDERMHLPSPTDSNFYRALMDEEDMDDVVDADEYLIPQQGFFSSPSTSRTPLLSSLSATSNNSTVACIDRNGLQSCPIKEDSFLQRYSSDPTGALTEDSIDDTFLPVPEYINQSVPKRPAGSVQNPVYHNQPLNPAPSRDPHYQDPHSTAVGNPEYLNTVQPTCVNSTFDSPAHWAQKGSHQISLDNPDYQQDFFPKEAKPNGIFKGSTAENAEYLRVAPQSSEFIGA
Chain of Follistatin-related protein 3 (Homo sapiens) (O95633 whole entry, looked up): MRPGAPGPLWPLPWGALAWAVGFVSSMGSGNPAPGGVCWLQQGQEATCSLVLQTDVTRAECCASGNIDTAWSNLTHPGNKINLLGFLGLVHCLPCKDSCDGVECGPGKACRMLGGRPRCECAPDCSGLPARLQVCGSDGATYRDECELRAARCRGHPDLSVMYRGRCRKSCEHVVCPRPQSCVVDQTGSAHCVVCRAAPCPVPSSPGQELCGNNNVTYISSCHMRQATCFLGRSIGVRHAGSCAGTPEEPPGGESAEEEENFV
Chain of Fibroblast growth factor 10 (Homo sapiens) (O15520 whole entry, looked up): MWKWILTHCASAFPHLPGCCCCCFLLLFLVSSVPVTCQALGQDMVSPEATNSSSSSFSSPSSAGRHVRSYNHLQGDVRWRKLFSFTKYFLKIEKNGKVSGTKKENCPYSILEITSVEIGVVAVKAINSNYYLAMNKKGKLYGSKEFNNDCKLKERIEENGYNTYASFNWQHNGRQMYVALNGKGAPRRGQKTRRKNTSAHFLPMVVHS
Chain of Neurogenic locus notch homolog protein 3 (Homo sapiens) (Q9UM47 whole entry, looked up): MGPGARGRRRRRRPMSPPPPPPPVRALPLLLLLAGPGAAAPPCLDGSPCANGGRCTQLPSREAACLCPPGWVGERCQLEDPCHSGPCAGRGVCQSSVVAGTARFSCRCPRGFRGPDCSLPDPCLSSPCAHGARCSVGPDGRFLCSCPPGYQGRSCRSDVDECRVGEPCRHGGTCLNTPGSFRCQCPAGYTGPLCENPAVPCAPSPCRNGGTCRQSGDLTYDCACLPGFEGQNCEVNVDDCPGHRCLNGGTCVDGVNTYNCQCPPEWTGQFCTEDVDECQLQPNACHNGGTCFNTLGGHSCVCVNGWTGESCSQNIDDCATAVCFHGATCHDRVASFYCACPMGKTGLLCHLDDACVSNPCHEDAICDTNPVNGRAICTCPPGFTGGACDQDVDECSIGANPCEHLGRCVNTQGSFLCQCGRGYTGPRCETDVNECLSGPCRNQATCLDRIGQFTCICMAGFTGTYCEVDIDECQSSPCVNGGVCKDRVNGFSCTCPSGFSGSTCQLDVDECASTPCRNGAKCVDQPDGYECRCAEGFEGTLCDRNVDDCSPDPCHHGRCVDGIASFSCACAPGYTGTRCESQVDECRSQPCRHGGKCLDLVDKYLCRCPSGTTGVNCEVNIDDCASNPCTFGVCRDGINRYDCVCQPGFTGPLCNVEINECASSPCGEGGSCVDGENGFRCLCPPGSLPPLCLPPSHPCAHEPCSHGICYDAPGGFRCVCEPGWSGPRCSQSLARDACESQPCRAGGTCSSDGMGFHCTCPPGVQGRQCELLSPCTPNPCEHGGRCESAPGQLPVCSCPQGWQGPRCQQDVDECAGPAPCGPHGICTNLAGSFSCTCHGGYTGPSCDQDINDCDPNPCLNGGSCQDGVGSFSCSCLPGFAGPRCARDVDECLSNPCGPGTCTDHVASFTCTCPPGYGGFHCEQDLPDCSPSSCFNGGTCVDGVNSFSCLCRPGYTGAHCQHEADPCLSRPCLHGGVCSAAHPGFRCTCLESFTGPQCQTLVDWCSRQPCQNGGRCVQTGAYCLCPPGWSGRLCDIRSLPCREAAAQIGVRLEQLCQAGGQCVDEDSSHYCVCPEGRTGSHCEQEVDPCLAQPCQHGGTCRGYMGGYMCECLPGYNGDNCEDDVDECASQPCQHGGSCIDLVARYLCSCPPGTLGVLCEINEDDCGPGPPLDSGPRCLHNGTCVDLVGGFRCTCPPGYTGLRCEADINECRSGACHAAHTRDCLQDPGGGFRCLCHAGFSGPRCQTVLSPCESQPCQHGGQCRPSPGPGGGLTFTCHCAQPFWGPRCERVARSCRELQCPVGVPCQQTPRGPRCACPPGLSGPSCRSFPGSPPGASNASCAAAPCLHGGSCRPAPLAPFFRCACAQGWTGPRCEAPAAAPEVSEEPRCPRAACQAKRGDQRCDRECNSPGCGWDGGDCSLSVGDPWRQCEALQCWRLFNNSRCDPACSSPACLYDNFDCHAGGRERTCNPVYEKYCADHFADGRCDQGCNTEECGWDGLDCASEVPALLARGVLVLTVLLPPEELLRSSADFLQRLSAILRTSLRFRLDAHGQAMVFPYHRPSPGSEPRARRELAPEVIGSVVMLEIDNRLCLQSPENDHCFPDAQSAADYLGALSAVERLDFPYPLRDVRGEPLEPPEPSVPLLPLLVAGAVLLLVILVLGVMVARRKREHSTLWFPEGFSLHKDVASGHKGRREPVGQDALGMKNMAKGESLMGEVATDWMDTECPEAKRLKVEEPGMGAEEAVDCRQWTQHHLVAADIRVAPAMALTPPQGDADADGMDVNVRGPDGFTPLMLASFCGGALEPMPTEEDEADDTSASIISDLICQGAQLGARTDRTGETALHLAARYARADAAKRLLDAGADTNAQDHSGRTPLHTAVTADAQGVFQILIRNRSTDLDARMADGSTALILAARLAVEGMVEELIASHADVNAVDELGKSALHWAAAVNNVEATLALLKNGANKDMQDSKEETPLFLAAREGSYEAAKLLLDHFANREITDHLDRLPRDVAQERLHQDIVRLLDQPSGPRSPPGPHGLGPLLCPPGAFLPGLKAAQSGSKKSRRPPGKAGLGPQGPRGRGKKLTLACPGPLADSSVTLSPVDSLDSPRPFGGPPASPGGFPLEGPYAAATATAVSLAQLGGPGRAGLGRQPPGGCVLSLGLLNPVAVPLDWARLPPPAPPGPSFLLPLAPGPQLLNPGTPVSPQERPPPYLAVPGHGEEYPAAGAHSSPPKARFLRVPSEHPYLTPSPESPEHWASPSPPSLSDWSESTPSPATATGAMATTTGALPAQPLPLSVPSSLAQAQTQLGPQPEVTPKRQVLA
Chain of Torsin-1A-interacting protein 2 (Homo sapiens) (Q8NFQ8 whole entry, looked up): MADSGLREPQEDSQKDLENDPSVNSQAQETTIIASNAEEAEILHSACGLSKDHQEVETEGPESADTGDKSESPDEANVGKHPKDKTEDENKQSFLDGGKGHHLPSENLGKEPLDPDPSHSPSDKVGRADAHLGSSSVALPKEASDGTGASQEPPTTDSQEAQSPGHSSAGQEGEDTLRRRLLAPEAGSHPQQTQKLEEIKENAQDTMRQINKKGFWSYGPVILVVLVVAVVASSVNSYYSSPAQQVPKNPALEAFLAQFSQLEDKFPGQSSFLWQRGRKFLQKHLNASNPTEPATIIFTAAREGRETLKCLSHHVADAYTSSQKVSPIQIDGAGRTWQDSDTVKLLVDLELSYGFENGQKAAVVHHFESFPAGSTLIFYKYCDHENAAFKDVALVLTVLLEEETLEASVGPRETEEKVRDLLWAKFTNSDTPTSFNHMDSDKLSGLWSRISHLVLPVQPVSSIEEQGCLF

| Structure (SMILES) | composite z-score [1] | z-score [2] | z-score [3] | z-score [4] | composite z-score [5] | z-score [6] | composite z-score [7] | composite z-score [8] | composite z-score [9] | composite z-score [10] | composite z-score [11] | composite z-score [12] | composite z-score [13] | z-score [14] | composite z-score [15] | composite z-score [16] | composite z-score [17] | composite z-score [18] | composite z-score [19] | composite z-score [20] |
| --- | --- | --- | --- | --- | --- | --- | --- | --- | --- | --- | --- | --- | --- | --- | --- | --- | --- | --- | --- | --- |
| Cc1ccc(C2C3C(=O)CC4C(=O)N(c5ccccc5)C(=O)C4C3CN2S(=O)(=O)c2ccc(C)cc2)cc1 (stereo not given) | 1.32 | 0.799 (inactive) | 0.499 (inactive) | 1.45 (inactive) | 2.93 | 0.0125 (inactive) | 0.571 | 0.0835 | 1.12 | 0.786 | 0.0792 | 1.24 | 1.05 | 0.495 (inactive) | 0.924 | 0.816 | 0.381 | 0.773 | 0.112 | 0.385 |
| O=C(O)[C@H](Cc1ccccc1)n1cc(-c2ccccc2)nn1 | 0.112 | 0.306 (inactive) | 0.865 (inactive) | 0.173 (inactive) | 1.03 | -0.741 (inactive) | -0.0592 | 0.197 | 0.185 | 0.119 | 0.0064 | -0.284 | -0.367 | -0.544 (inactive) | 0.467 | 0.569 | 0.293 | 0.179 | 0.31 | 0.267 |
| CS(=O)(=O)CCOC(=O)C1=CC(CCCO)=CC(c2ccc(CN3CCCC3)cc2)N(Cc2cccc(OC(F)(F)F)c2)C=C1C(=O)OCCS(C)(=O)=O (stereo not given) | 1.57 | 0.441 (inactive) | -12.9 (active) | -0.805 (inactive) | 2.62 | -1.05 (inactive) | 0.336 | 0.738 | 1.13 | 0.172 | 1.02 | 0.275 | 0.367 | 0.0999 (inactive) | 1.19 | 0.997 | 0.582 | 0.945 | 0.468 | 1.32 |
| COC(=O)c1c2oc(c1C(=O)OC)C(=O)N[C@@H](C(C)C)Cn1cc(nn1)C1(CCCCC1)NC(=O)N[C@H](CO)CC2 | 0.523 | -0.301 (inactive) | -0.772 (inactive) | -0.538 (inactive) | 1.41 | 1.29 (inactive) | -0.116 | 1.59 | 0.171 | -0.163 | 1.68 | -0.324 | -0.288 | 0.343 (inactive) | 0.408 | 0.0356 | -0.375 | -0.0824 | 0.145 | -0.462 |
| CC#CC(=O)Oc1ccc(Br)cc1C=CC(=O)OCC | 0.162 | -23.6 (active) | -16 (active) | -2.38 (inactive) | 1.18 | -0.0056 (inactive) | 0.188 | -0.157 | 0.0254 | -0.0765 | -0.384 | 0.321 | 0.481 | 1.07 (inactive) | -0.0853 | -0.108 | -0.257 | 0.137 | -0.382 | 1.24 |
| COCCOC(=O)N1C(=O)[C@@]2(c3cc(C#CC4=CCCCC4)ccc31)[C@H](C(N)=O)[C@H]1C(=O)O[C@H](c3ccccc3)[C@H](c3ccccc3)N1[C@@H]2c1ccc(O)cc1 | 1.55 | -1.59 (inactive) | -0.638 (inactive) | 0.0591 (inactive) | 3.06 | 0.573 (inactive) | 0.725 | 0.735 | 1.13 | 0.0038 | 1.61 | 0.0331 | 0.275 | -1.18 (inactive) | 1.15 | 0.96 | 0.586 | 0.829 | 0.318 | 0.787 |
| O=C(O)[C@@]1(CCS(=O)(=O)c2ccccc2)N=C(c2ccc(OCCCO)cc2)O[C@H]1c1ccccc1 | 1.07 | -0.326 (inactive) | -5.25 (inactive) | -0.934 (inactive) | 3.46 | 0.712 (inactive) | 0.16 | -0.0519 | -0.0296 | -0.144 | 0.729 | 0.737 | 0.905 | -0.123 (inactive) | -0.678 | -0.123 | -0.264 | 0.215 | -1.05 | 0.658 |
| COc1cc(CO)cc(I)c1O[C@H]1C=C(C(=O)NCCO)C[C@@H](NC[C@@H]2CCCO2)[C@@H]1O | 1.35 | -0.396 (inactive) | -0.424 (inactive) | -0.0698 (inactive) | 1.91 | 1.6 (inactive) | -0.17 | 1.26 | 0.554 | -0.0033 | 0.922 | -0.349 | -0.204 | -0.466 (inactive) | 0.671 | 0.0227 | -0.0367 | 0.334 | 0.17 | -0.0437 |
| NC(=O)[C@@]1(Cc2ccccc2)N=C(c2ccc(OCCCO)cc2)O[C@H]1c1ccccc1 | 0.439 | 3.21 (inactive) | 1.04 (inactive) | -0.0393 (inactive) | 2.41 | 1.95 (inactive) | 0.0694 | 0.0537 | -0.0043 | -0.0996 | 0.363 | 0.963 | 1.22 | -1.26 (inactive) | 1.15 | -0.327 | 0.0149 | -0.68 | -0.348 | 0.87 |
| CO[C@H]1O[C@H](CO)[C@@H](OC(=O)Nc2ccc(Oc3ccccc3)cc2)[C@H](OC(=O)Nc2ccc3c(c2)OCO3)[C@@H]1OC(=O)Nc1ccc2c(c1)OCO2 | 1.53 | 2.21 (inactive) | 1.22 (inactive) | 8.57 (active) | 3.04 | 1.36 (inactive) | 0.237 | 0.866 | 1.07 | 0.367 | 1.38 | 0.337 | 0.478 | -0.762 (inactive) | 1.17 | 1.33 | 0.54 | 1.39 | 0.46 | 0.707 |
